Source: PubChem (several laboratories)
A selection: hits, their analogues and other compounds. The true share with any hit is near 2.7%.
CFTR F508del cor: F508del CFTR correction, initial screen, CFBE line, single point; CFBE cells, YFP halide quenching; stimulated with forskolin plus potentiator P3; % fluorescence drop versus neutral controls; activity (quench increase), % at 7.58 µM; hit rate 0.36% among 350,000;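 active = mean added fluorescence quench of at least 8% versus neutral control, with both replicates also reaching 8%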;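 also: cells transiently co-express mutant CFTR-F508del with the halide-sensitive YFP; corrector assay measuring rescue of mutant channel to the surface after 24 h compound exposure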
ATG4B inhibitor: ATG4B protease inhibitors, primary screen, biochemical, fluorescence, uHTS. inhibition, % at 8.33 µM. Cysteine protease ATG4B (Homo sapiens), Q9Y4P1. hit rate 0.51% among 340,000. ATG4B cleavage of LC3-PLA2, NBD-HPC fluorescence, 1 h; in the data active = inhibition above about 40%
Target sequence (Q9Y4P1 whole entry, looked up): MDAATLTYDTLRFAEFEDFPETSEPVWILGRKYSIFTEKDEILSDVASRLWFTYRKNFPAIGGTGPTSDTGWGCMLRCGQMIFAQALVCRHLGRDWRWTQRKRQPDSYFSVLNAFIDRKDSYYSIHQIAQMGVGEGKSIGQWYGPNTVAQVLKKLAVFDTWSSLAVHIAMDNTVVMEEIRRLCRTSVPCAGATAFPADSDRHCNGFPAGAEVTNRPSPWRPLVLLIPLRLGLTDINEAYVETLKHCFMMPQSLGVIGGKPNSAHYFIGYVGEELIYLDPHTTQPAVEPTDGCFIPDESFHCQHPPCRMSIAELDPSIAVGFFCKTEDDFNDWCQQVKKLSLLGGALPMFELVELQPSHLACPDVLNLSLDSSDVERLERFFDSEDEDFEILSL
SKN-1 inh: suppressors of acrylamide-induced Pgst-4::GFP reporter in worms, primary screen, SKN-1 inhibitor project, whole organism, uHTS, GFP/RFP fluorescence ratio, strain VP596; C. elegans VP596 Pgst-4::GFP/RFP ratio, 24 h; inhibition, % at 21.8 µM; hit rate 0.49% among 360,000; AID 624304, 2012;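 active = interference check ratio from 0.5 to 1.5 plus GFP to RFP signal ratio inhibition reaching or exceeding a fixed threshold, cut at about 30% in these data, passing the limit was not always enough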
NRP1-CendR mod: modulators of CendR peptide binding to NRP-1, primary screen, biochemical, fluorescence polarization, uHTS. hit rate 0.85% among 360,000. inhibition, % at 25 µM. FAM-RPARPAR peptide binding to NRP-1;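 active = inhibition or corrected inhibition above about 18%, plus a signal ratio from 0.5 to 1.5, limit read from the data, passing the limit was not always enough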
MPTP block: mitochondrial permeability transition pore inhibitors, primary screen, biochemical, isolated mouse mitochondria, absorbance; Ca2+ swelling absorbance, 30 min; inhibition, % at 10 µM; hit rate 1.4% among 360,000;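 active = inhibition of 50% or more, scaled per plate between neutral and stimulator controls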
MPTP counter: fluorescence retest of MPTP screen hits in isolated mitochondria, single concentration. hit rate 78% among 5,000. shares compounds with MPTP block. inhibition, % at 10 µM. membrane potential, Rhodamine 123 fluorescence; in the data active = inhibition above about 22%
MPTP swell DR: mitochondrial permeability transition pore inhibitors, dose response, biochemical, absorbance, uHTS hits; IC50, µM; isolated mitochondria swelling; hit rate 58% among 780; shares compounds with MPTP block; in the data active = IC50 below about 20 µM
MPTP cs DR: fluorescent counter-screen in isolated mitochondria, dose response, counter-screen for MPTP inhibitor project, biochemical, fluorescence, uHTS hits; shares compounds with MPTP block; isolated mitochondria counterscreen, fluorescence read-out; IC50, µM; hit rate 49% among 780; AID 651564, 2012; in the data active = IC50 below about 80 µM
Numbers stand for hits; i = inactive; nt = no result given.

SMILES	CFTR F508del cor	ATG4B inhibitor	SKN-1 inh	NRP1-CendR mod	MPTP block	MPTP counter	others
Cc1nn(CCc2nn[nH]n2)c2nc(-c3ccc(C4CCCCC4)cc3)cc(C(F)(F)F)c12	i	i	i	i	59.1	25.6
CO[C@H]1CC[C@@H]2CCN(C)C(=O)[C@H](C)[C@H](OC)CN(C)C(=O)c3cccc(C#N)c3OC[C@@H]1O2	i	nt	nt	nt	nt	nt
CC(C)CNc1cccc2c1S(=O)(=O)N[C@@H](C)CO2	i	nt	nt	nt	nt	nt
COc1ccc(CN2CCC(C(N)=O)CC2)cc1OCc1ccccc1	i	i	i	i	i	nt
C[C@@H]1CCCCO[C@H](CN(C)C)[C@@H](C)CN([C@H](C)CO)C(=O)c2cc(NC(=O)c3ccccc3)ccc2O1	i	nt	nt	nt	nt	nt
C[C@@H]1CCCCO[C@H](CN(C)C(=O)c2ccccc2)[C@H](C)CN([C@@H](C)CO)C(=O)c2cc(NS(C)(=O)=O)ccc2O1	i	nt	nt	nt	nt	nt
COc1ccc([N+](=O)[O-])cc1NC(=S)NC(NC(=O)Cc1ccc(OC)c(OC)c1)C(Cl)(Cl)Cl (stereo not given)	nt	i	i	i	66	51
Cc1cc([N+](=O)[O-])ccc1NC(=O)Nc1ccc(F)cc1F	i	i	i	i	97.5	78.5
COCC1CCCN(C(=O)c2cc(COc3ccc4ncccc4c3)on2)C1 (stereo not given)	i	i	i	i	95	97
Cc1ccc(C(=O)NNc2c3ccccc3nc3ccccc23)cc1	i	i	i	i	i	nt
O=C(Nc1ccc(Cl)cc1)c1ccc(-n2cccn2)c([N+](=O)[O-])c1	nt	i	i	i	73	66
C[C@H](CO)N1C[C@H](C)[C@@H](CN(C)CC2CC2)Oc2ccc(NS(=O)(=O)c3cccs3)cc2CC1=O	i	nt	nt	nt	nt	nt
O=C(CCN1C(=O)/C(=C/c2ccccc2)SC1=S)NNC(=O)c1cccnc1	nt	i	i	i	88.4	74.5
C[C@H]1CN([C@@H](C)CO)C(=O)Cc2cc(NC(=O)c3ccncc3)ccc2O[C@H]1CN(C)C	i	nt	nt	nt	nt	nt
CC(=O)Nc1csc2ccccc12	i	i	i	i	i	nt
O=C(NCCN1CCN(c2ccc([N+](=O)[O-])cc2)CC1)NCc1ccccc1	i	i	i	i	65	76
CC1(C)SC(=S)N(NC(=O)Nc2ccccc2)C1N(O)C(=O)Nc1cccc2ccccc12 (stereo not given)	i	i	i	i	72	69
Cc1ccccc1-n1nc(C(=O)c2cccs2)cc(-c2nc3ccccc3[nH]2)c1=N	nt	i	i	i	90.9	98.1
Oc1ccc(Cl)cc1CNc1cnc2ccccc2c1	i	i	i	i	i	nt
COc1ccc2c3c(n(C)c2c1)[C@H](CO)N(C(=O)c1ccccn1)CC31CCN(C(=O)Cc2ccccc2)CC1	i	nt	nt	nt	nt	nt
C[C@@H]1CN([C@@H](C)CO)C(=O)c2cccc(NS(C)(=O)=O)c2O[C@@H]1CN(C)C	i	nt	nt	nt	nt	nt
Cc1cccc(C)c1NC(=S)NCCc1ccccn1	nt	i	i	i	i	nt
Cn1cc(CNCc2ccc(OC(F)(F)F)cc2)c(-c2ccc3c(c2)OCCO3)n1	i	i	i	i	101.6	96.3
C[C@H]1CN([C@@H](C)CO)C(=O)Cc2cc(NS(=O)(=O)c3ccccc3)ccc2O[C@@H]1CN(C)S(=O)(=O)c1ccccc1	i	nt	nt	nt	nt	nt
N=c1n(CCO)c2ccccc2n1Cc1ccc(Cl)cc1	nt	i	i	i	89.2	i	MPTP swell DR=13.1;MPTP cs DR=48.3
SMILES	CFTR F508del cor	ATG4B inhibitor	SKN-1 inh	NRP1-CendR mod	MPTP block	MPTP counter	others
C[C@@H]1CN([C@H](C)CO)C(=O)c2cc(N(C)C)ccc2O[C@@H](C)CCCCO[C@@H]1CN(C)C(=O)Cc1ccccc1	i	nt	nt	nt	nt	nt
CO[C@H]1CN(C)C(=O)c2cc(NC(=O)Nc3ccccc3)ccc2OC[C@H](C)N(CC2CC2)C[C@H]1C	i	nt	nt	nt	nt	nt
Oc1cc2ccccc2cc1-c1n[nH]c(=S)o1	nt	i	i	i	96	71
Fc1ccc(-c2nn(-c3ccccc3)cc2CNCc2ccccc2)cc1	i	i	i	i	90.6	i	MPTP swell DR=4.71;MPTP cs DR=43
CC(C)(C)c1cnnn1-c1ccc(/C=N/Nc2ccc([N+](=O)[O-])cc2)cc1	i	i	i	i	73.5	68.3
Nc1nc2cc3c(cc2cc1C(=O)NCc1ccc(F)cc1)OCO3	nt	nt	i	i	85.9	95.1
Cc1noc(C)c1NC(=O)N(C)C[C@@H]1Oc2ccc(NS(=O)(=O)c3ccccc3)cc2CC(=O)N([C@H](C)CO)C[C@H]1C	i	nt	nt	nt	nt	nt
Oc1ccccc1CNc1cnc2ccccc2c1	i	i	i	i	71	59
O=S(=O)(NC1c2cccc3cccc(c23)C1N1CCNCC1)c1ccc(Cl)cc1 (stereo not given)	i	i	i	i	81	i	MPTP swell DR=3.2;MPTP cs DR=i
COc1ccc(Cc2[nH]n3c(=O)cc(C)nc3c2-c2ccccc2)cc1	i	i	i	i	i	nt
COc1ccc(CN(C)C[C@H]2Oc3ccc(NC(=O)NC4CCCCC4)cc3CC(=O)N([C@@H](C)CO)C[C@H]2C)cc1	i	nt	nt	nt	nt	nt
Cc1ccccc1-c1ccc(C2[C@H]3CNC[C@@H]2N3S(=O)(=O)Cc2ccccc2)cc1 (stereo not given in full)	i	nt	nt	nt	nt	nt
COc1ccc(NC(=O)Nc2ccccc2)cc1S(=O)(=O)N1CCCCC1	i	i	i	i	i	nt
Cc1ccc(C(C)C)cc1NC(=O)Nc1ccc([N+](=O)[O-])cc1	i	i	i	i	84	79
O=C(CCN1C(=O)/C(=C/c2cccc(Br)c2)SC1=S)Nc1cccnc1	i	i	i	i	52.0	i	MPTP swell DR=i;MPTP cs DR=19.6
O=C(N/N=C\c1c(O)ccc2ccccc12)c1ccc(S(=O)(=O)N2CCCCC2)cc1	nt	i	i	i	95.1	70.2
Cc1ccc(-n2c(O)c(/C=N/Nc3ccc(S(=O)(=O)N4CCOCC4)cc3[N+](=O)[O-])c3ccccc3c2=O)c(C)c1	i	i	i	46	110	40
CO[C@H]1CN(C)C(=O)c2ccc(NC(=O)Nc3cccc(Cl)c3)cc2OC[C@H](C)N(C(=O)Nc2c(C)noc2C)C[C@@H]1C	i	nt	nt	nt	nt	nt
O=C1S/C(=C\c2ccc(O)c([N+](=O)[O-])c2)C(=O)N1Cc1cccc([N+](=O)[O-])c1	i	i	i	i	100	61
O=C(c1ccccc1)N1C[C@H]2[C@@H](c3ccccc31)[C@@H](CO)N2Cc1ccccc1F	i	nt	nt	nt	nt	nt
FC(F)Oc1ccc(NC(=S)NC23CC4CC(CC(C4)C2)C3)cc1	i	i	i	i	53.6	95.5
